Assay results reported in the supplement of paper PMC9492666.
Where a name gives a salt, the structure may show the parent alone.

Legend:
HCC1937 = experiment: relative cell viability, compound alone, vs DMSO (fraction of DMSO control); higher = less growth inhibition; conditions: 72 h
MDA-MB-231 = experiment: as above; conditions: 72 h
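Also: viability read out with the CCK-8 kit in 96-well plates, screening a set of 303 compounds acting on lipid metabolism targets.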

| SMILES | relative cell viability (HCC1937) | relative cell viability (MDA-MB-231) |
| --- | --- | --- |
| COC(=O)c1cc(Cl)c(O)c(S(=O)(=O)Nc2cc(-c3ccccc3)c(F)cc2F)c1 | 0.737 | 0.833 |
| O=C(/C=C/c1ccc(/C=C/C(=O)Nc2ccc(C3=NCCN3)cc2)cc1)Nc1ccc(C2=NCCN2)cc1 | 0.772 | 0.765 |
| Nc1ncnc2c1ncn2C1OC(COP(=O)(O)O)C(O)C1O (centres undefined) [Adenosine 5'-monophosphate monohydrate] | 1.09 | 1.03 |
| C[C@H](CCCC(C)(C)O)[C@H]1CC[C@H]2[C@@H]3CC=C4C[C@@H](O)CC[C@]4(C)[C@H]3CC[C@]12C [25-Hydroxycholesterol] | 0.982 | 0.89 |
| COc1ccc(-c2cc(=O)c3c(O)c(OC)c(OC)c(OC)c3o2)cc1OC | 0.699 | 0.82 |
| O=c1oc2ccccc2cc1O [3-Hydroxycoumarin] | 1.02 | 1.05 |
| CCC1C(O)C2C3CCC(C(C)CCO)C3(C)CCC2C2(C)CCC(O)CC12 (centres undefined) | 0.848 | 0.916 |
| Cc1nc(-c2nc(-c3ccc(OC(F)(F)F)cc3)no2)nn1Cc1cccc(N2CCC(S(C)(=O)=O)CC2)c1 | 0.93 | 0.775 |
| O=C(Nc1ccc(C(O)(C(F)(F)F)C(F)(F)F)cc1)c1ccc(C(F)(F)F)cc1 | 0.54 | 0.631 |
| CC(=O)Oc1cc(C(F)(F)F)ccc1C(=O)O [Triflusal] | 1.1 | 0.982 |
| CC(C)c1cc(C(C)C)c(CC(=O)NS(=O)(=O)Oc2c(C(C)C)cccc2C(C)C)c(C(C)C)c1 [Avasimibe] | 0.707 | 0.832 |
| C[C@H]1N=C(N(C)C)N=C(N)N1 [Imeglimin hydrochloride] | 0.912 | 0.838 |
| O=C(c1ccc(-c2nc3ccc(F)cc3o2)cc1)N1CCN(C(=O)C2(O)CC2)CC1 | 0.831 | 0.918 |
| COc1cc([C@@H]2Oc3c(O)cc([C@H]4Oc5cc(O)cc(O)c5C(=O)[C@@H]4O)cc3[C@H]2CO)ccc1O [Silychristin] | 1.04 | 1.02 |
| O=C(O)CC[C@H](O)C(=O)O [L-2-Hydroxyglutaric acid disodium] | 1.04 | 1 |
| CCCCCCCCCCCCCCOc1ccc(C(=O)OCC(=O)N(C)CC(=O)OCC)o1 [Olumacostat Glasaretil] | 0.812 | 0.863 |

| SMILES | relative cell viability (HCC1937) | relative cell viability (MDA-MB-231) |
| --- | --- | --- |
| Nc1ccc(C(=O)O)c(O)c1 [Aminopar] | 1.1 | 0.911 |
| OC[C@H]1O[C@@H](Oc2cc(O)cc(/C=C/c3ccc(O)cc3)c2)[C@H](O)[C@@H](O)[C@@H]1O [Polydatin] | 1.07 | 0.871 |
| Cc1ccc(/C=C2\SC(=S)N(CCCCCC(=O)Nc3ccc(C(=O)O)c(O)c3)C2=O)cc1 | 1.07 | 0.914 |
| COc1ccc(/C=C/c2cc(O)cc(O[C@@H]3O[C@H](CO)[C@@H](O)[C@H](O)[C@H]3O)c2)cc1 [Deoxyrhapontin] | 0.932 | 0.995 |
| O=C(O)C(O)Cc1ccc(O)c(O)c1 (centres undefined) [Sodium Danshensu] | 0.718 | 0.818 |
| COC(=O)N(CC(=O)O)Cc1cccc(OCc2nc(-c3ccc(Cl)cc3)oc2C)c1 | 1.08 | 0.834 |
| CC(C)OC(=O)C(C(=O)OC(C)C)=C1SC=CS1 [Malotilate] | 0.686 | 0.828 |
| CSc1ccc(C(=O)/C=C/c2cc(C)c(OC(C)(C)C(=O)O)c(C)c2)cc1 [Elafibranor] | 1.57 | 1.06 |
| O=C(O)C(=O)Nc1sc2c(c1C(=O)O)CCNC2 | 1.01 | 0.872 |
| COc1cc(F)c(C(C)C)cc1-c1ccc(C(F)(F)F)cc1CN1C(=O)O[C@H](c2cc(C(F)(F)F)cc(C(F)(F)F)c2)[C@@H]1C [Anacetrapib] | 0.72 | 0.877 |
| CN(C)CCOC(=O)COc1ccc(Cl)cc1 [Meclofenoxate hydrochloride] | 0.782 | 0.933 |
| CCc1c(-c2ccccc2)c(-c2ccccc2)nn1-c1ccccc1-c1cccc(OCC(=O)O)c1 | 1.18 | 0.994 |
| Oc1ccc(/C=C/c2cc(O)cc(O)c2)cc1 [Resveratrol] | 0.67 | 0.755 |
| C=C(C)[C@@H]1CC[C@]2(C)CC[C@]3(C)[C@H](CC[C@@H]4[C@@]5(C)CCC(=O)C(C)(C)[C@@H]5CC[C@]43C)[C@@H]12 | 1.04 | 1.08 |
| CC(C)OC(=O)CCC/C=C\C[C@@H]1[C@@H](CC[C@@H](O)CCc2ccccc2)[C@H](O)C[C@@H]1O [Latanoprost] | 1.43 | 0.88 |
| CCCCCC=CC(=O)CCc1ccc(O)c(OC)c1 [6-Shogaol] | 0.937 | 0.978 |
